# Bioassay records from PubChem BioAssay.
# APP 5UTR inh: inhibitors of APP translation via 5'UTR reporter, primary screen, APP 5'UTR luciferase, SH-SY5Y cells. inhibition, % at 2 µM. SH-SY5Y APP 5'UTR-luciferase reporter, luminescence. 190,000 tested, 0.82% active;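 active = inhibition above a set limit, derived from the sample mean plus 3 SD, cut at about 45% in these data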
# Ba/F3 V617F tox: reduced viability of JAK2V617F-dependent Ba/F3 cells, primary screen, JAK2V617F inhibitor project, cell-based, Ba/F3 EpoR-JAK2V617F, luminescence; ATP luminescence; inhibition, % at 5.6 µM; 220,000 tested, 1.1% active;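 active = inhibition above the campaign mean plus 3 SD over all tested compounds, cut at about 24% in these data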;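 also: cytokine-independent growth of Ba/F3 cells driven by EpoR plus mutant JAK2; 0% = DMSO-treated cells and 100% = JAK inhibitor I control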
# aSyn 5UTR inh: MLPCN primary screen, SNCA 5' untranslated region | 300,000 tested, 0.82% active | inhibition, % (tested at 7.5 µM) | alpha-synuclein 5'UTR reporter, inhibitor activity; in the data active = inhibition above about 60%;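 also: H4 neuroglioblastoma cells stably carrying SNCA 5'UTR luciferase fusion; 0% = DMSO wells and 100% = positive control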
# IEC-6 cytotox: cytotoxicity in IEC-6 intestinal epithelial cells, primary screen, cytotoxicity control for KLF5 inhibitor project, cell-based, luminescence; IEC-6 cytotoxicity, luminescence viability; inhibition, % at 5 µM; 290,000 tested, 0.78% active; AID 1825, 2009; in the data active = inhibition above about 22%;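 also: 0% = plate median of test compound wells and 100% = cytotoxic reference compound wells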
# KLF5 inhibitor: KLF5 expression inhibitors, primary screen, DLD-1 cells, luminescence; DLD-1 KLF5 promoter-luciferase reporter; inhibition, % at 5 µM; 290,000 tested, 0.23% active; AID 1700, 2009;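 active = inhibition above a per-plate limit of that plate's mean compound inhibition plus 3 SD, cut at about 60% in these data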;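 also: 0% = DMSO wells and 100% = LY294002 at 200 µM; higher means less KLF5 promoter-driven luciferase light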
# BaF3 parental: parental Ba/F3 cell viability inhibition, counter-screen for JAK2V617F inhibitor project, murine pro-B, CellTiter-Glo luminescence | inhibition, % at 5.6 µM | CellTiter-Glo ATP luminescence | 220,000 tested, 1.1% active;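 active = inhibition above a per-campaign cutoff, the mean inhibition of all tested compounds plus 3 SD, cut at about 27% in these data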;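 also: 0% = DMSO wells and 100% = JAK Inhibitor I control wells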
# The depositor's hits bear a star; · = no result given. Compounds with a hit are over-represented: about 2.2% of the library has one in this group of screens.
SMILES,APP 5UTR inh,Ba/F3 V617F tox,aSyn 5UTR inh,IEC-6 cytotox,KLF5 inhibitor,BaF3 parental
c1ccc2cc(OCCCn3ccnc3)ccc2c1,·,·,-38,-4,-24,·
COc1ccccc1CCNC(=O)C1CCC(=O)N(C2CCCCCC2)C1 (centres undefined),·,·,8,-5,-24,·
CN(C(=O)COC(=O)c1c2c(nc3ccccc13)/C(=C/c1cccc([N+](=O)[O-])c1)CCC2)C1CCS(=O)(=O)C1 (centres undefined),0,2,72*,11,-43,7
CCCOc1ccc(S(=O)(=O)n2cc(Br)c(=O)[nH]c2=O)cc1,2,6,15,-2,-3,12
CN1C=C/C(=C\c2cc[n+](C)c3ccccc23)c2ccccc21,32,19,74*,6,-6,51*
CC(C)(C)c1ccc(C(=O)N2CCCCCC2=O)cc1,57*,-1,91*,0,47,5
Fc1ccc(-c2cn(-c3ccccc3)c3[n+]2CCS3)cc1,·,55*,5,0,-7,60*
Cc1cc(-c2nnc3n2N=C(c2ccccc2Br)CS3)n[nH]1,·,11,6,-5,-22,19
O=c1cc(NCc2ccccc2)[nH]c(=O)[nH]1,·,·,-18,·,·,·
COc1ccc(C(=O)Nn2c(SCC(=O)N3CCC(C)CC3)nc3ccccc3c2=O)cc1,-31,17,83*,14,14,18
OC1(c2cccs2)CN(c2ccc(Br)cc2)C2=[N+]1CCCS2 (centres undefined),·,-2,-25,-5,-6,-4
Clc1ccc(-c2nnc(NC3=NCCCCC3)o2)cc1,-152,12,75*,4,-44,14
Cc1c(-c2ccc(Cl)cc2)[n+](=O)c(-c2ccccc2)cn1[O-],·,-3,-118,-4,-23,-2
CC(C)(CC(=O)O)CC(=O)Nc1ccc(Cl)c(Cl)c1,·,4,-4,-1,1,-3
Cc1ccc(OCC(=O)NC2CCSc3ccccc32)cc1 (centres undefined),·,·,-18,·,·,·
Cc1ccc(NCCc2ccc(C)nc2)cc1,53*,-3,-29,-3,-15,1
O=C(c1ccccc1)c1ccc2nc(-c3ccc(NC(=O)c4ccccc4Br)cc3)[nH]c2c1,-23,1,75*,10,-31,-3
Cc1ccccc1OCC(=O)NNC(=O)Nc1ccccc1,-8,-2,25,2,-25,4
c1ccc(-c2ccc(C3=Nn4c(nnc4-c4cccs4)SC3)cc2)cc1,·,-1,28,8,10,2
COc1ccc(NC(=O)COC(=O)c2c3c(nc4ccccc24)CCCC3)cc1Cl,3,1,-36,4,-40,5
CCCCCCSc1ccc([C@H]2N[C@@](CC(C)C)(C(=O)OC)[C@H]3C(=O)N(C)C(=O)[C@@H]23)cc1OC,·,·,-9,·,·,·
CSc1cccc(CNC(=O)C2CCC(=O)N(CCCN3CCCC3=O)C2)c1 (centres undefined),·,·,-20,0,-32,·
O=C(Cn1ccc([N+](=O)[O-])n1)N1CCCCC1,0,-2,26,4,-2,43*
COC(=O)c1c(-c2ccccc2)csc1NC(=O)c1c(-c2ccccc2)noc1C,37,3,65*,-1,35,13
COc1ccc(OC)c(Nc2cc(C)c3ccccc3n2)c1,·,·,23,2,65*,·
SMILES,APP 5UTR inh,Ba/F3 V617F tox,aSyn 5UTR inh,IEC-6 cytotox,KLF5 inhibitor,BaF3 parental
CCOc1ccc(S(=O)(=O)N2CCC(C(=O)OC(C)C(=O)N3CCOCC3)CC2)cc1 (centres undefined),·,·,5,·,·,·
O=C(O)CCCc1ccc2c(c1)CCc1ccccc1-2,·,·,109*,·,·,·
Cc1oc2cc(Br)c(O)c(Br)c2c1-c1ccccc1,·,·,-41,-1,-39,·
COC(=O)c1ccc(CSc2nnc(Nc3ccccc3OC)s2)o1,-20,0,8,8,-4,41*
N#C/C(=C\c1cn(Cc2ccccc2)c2ccccc12)C(=O)NCc1ccco1,2,3,68*,2,9,9
COc1ccc(NC(=O)c2c(N)no[n+]2[O-])c(OC)c1,15,-3,-6,-2,-32,2
CCC(C)Nc1nc(-c2ccccn2)nc2ccccc12 (centres undefined),·,·,69*,7,-7,·
COn1c(=O)c(-c2cccs2)[n+]([O-])c2ccccc21,8,4,-18,9,15,3
O=C(NNC(=O)c1cccnc1SCc1cccc([N+](=O)[O-])c1)c1ccccn1,72*,-2,103*,5,18,9
Cc1csc(NC(=O)C(F)(F)F)n1,17,-4,13,-6,5,4
CN1/C(=C\C(=O)Nc2cccnc2)c2ccccc2CC1(C)C,-5,-2,-5,-2,11,36*
Cc1ccsc1/C=N/NC(=O)c1ccncc1,-3,1,-25,1,7,2
Cc1cc(O)ccc1N1C(=O)c2cccc3cc([N+](=O)[O-])cc(c23)C1=O,-6,3,-4,2,-20,7
CCOC(=O)CNC(=O)CSc1nnc(NC(=O)c2ccc(C)cc2)s1,-37,-1,74*,5,-41,-1
CCOC(=O)COc1ccc(S(=O)(=O)Nc2cccc(SC)c2)cc1,69*,0,11,1,-1,2
O=C(Nc1ccc2oc(-c3cccnc3)nc2c1)c1ccc([N+](=O)[O-])o1,60*,0,-97,-3,-5,-2
CN(C)c1ccc(/C=C/c2cc[n+](C)cc2)cc1,-18,94*,-30,6,-71,71*
CC(=O)Nc1ccc(S(=O)(=O)NCC2CCC(C(=O)N3CCCCC3)CC2)cc1 (centres undefined),·,·,11,0,16,·
Cc1ccc2c(CN(C)Cc3ccc(OC(F)F)cc3)cc(=O)oc2c1C,·,·,1,4,1,·
C/C(=N\NC(=O)CCCNc1ccccc1)c1ccncc1,-8,0,5,6,-38,6
Oc1c(N=NC(=S)Nc2ccccc2F)c2ccccc2n1Cc1ccccc1F,13,1,87*,0,-6,5
Cc1cccc(C)c1NC(=O)CN(C)C(=O)Cc1cccc(C(F)(F)F)c1,·,·,-6,2,-10,·
Cn1cc(C(=O)N/N=C/C(Br)=C/c2ccccc2)ccc1=O,85*,1,-42,10,-35,2
CCn1c2c(c(=N)c3ccccc31)CCC2,·,17,-17,7,7,46*
COc1cc(CN2CCC(n3nccc3NC(=O)CCCc3ccccc3)CC2)ccc1F,·,·,19,-3,-8,·
CN(C)c1cc[n+](CC(=O)c2ccc(-c3ccccc3)cc2)cc1,3,99*,40,3,9,68*
